SARS 3CLpro inh = SARS-CoV 3CLpro protease inhibition | 290,000 compounds, 0.14% hits | recombinant SARS-CoV 3CLpro, quenched FRET peptide cleavage | inhibition, % at 6 µM; in the data active means inhibition above about 12%
RecA splice inh = inhibitors of M. tuberculosis RecA intein splicing. P9WHJ3. cell-free RecA intein splicing, fluorescence. inhibition, % (concentration not given with the values). 290,000 compounds, 0.75% hits; in the data active means inhibition above about 30%;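 further: 0% = vehicle wells and 100% = reference inhibitor control wells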
Target sequence (P9WHJ3 whole entry, looked up, canonical isoform): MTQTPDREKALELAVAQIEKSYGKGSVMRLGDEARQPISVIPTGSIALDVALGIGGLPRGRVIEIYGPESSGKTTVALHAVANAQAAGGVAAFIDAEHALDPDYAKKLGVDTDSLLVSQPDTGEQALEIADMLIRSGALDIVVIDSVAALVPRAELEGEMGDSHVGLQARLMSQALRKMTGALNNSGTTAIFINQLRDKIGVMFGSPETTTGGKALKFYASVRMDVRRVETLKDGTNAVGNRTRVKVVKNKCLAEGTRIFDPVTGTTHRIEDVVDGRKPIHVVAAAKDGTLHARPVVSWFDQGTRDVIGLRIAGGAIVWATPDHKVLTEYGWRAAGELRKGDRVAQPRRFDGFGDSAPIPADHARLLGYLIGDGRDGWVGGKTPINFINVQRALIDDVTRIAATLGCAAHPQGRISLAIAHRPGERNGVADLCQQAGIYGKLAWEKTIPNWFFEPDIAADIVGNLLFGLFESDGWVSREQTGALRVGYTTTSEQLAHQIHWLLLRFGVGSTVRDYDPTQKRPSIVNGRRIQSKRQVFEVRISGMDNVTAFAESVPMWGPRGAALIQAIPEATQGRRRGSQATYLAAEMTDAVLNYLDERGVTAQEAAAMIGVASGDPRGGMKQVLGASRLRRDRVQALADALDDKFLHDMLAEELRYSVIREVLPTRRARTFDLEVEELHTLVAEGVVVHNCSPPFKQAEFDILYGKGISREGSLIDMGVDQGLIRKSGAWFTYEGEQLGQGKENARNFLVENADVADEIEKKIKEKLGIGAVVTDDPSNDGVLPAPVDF
VHR inh abs = inhibitors of human VHR1 phosphatase (DUSP3) | recombinant VHR phosphatase, pNPP absorbance | AID 1654 | P51452 | inhibition, % at 13.3 µM | 290,000 compounds, 0.52% hits; in the data active means inhibition above about 50%
CCHF vOTU inh-1 = CCHFV vOTU protease inhibition; Pep-AMC fluorescence; inhibition, % at 11.5 µM; 370,000 compounds, 0.55% hits; AID 651958; further: 0% = vehicle wells with enzyme and 100% = no enzyme wells
PriA SSB inh = inhibitors of Klebsiella pneumoniae PriA binding to SSB C-terminal tail. 430,000 compounds, 0.6% hits. AID 1272365. AlphaScreen SSBct-PriA binding, biotinylated peptide. inhibition, % at 33 µM; in the data active means inhibition mostly above about 37%, no sharp cut-off; inactive means mostly below about 20%;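 further: plate controls were negative control peptide for no effect and reference peptide for full effect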
CCHF vOTU inh-2 = CCHFV vOTU protease inhibition, confirmation | Recombinant CCHFV vOTU, Pep-AMC fluorescence | shares compounds with CCHF vOTU inh-1 | AID 686976 | inhibition, % at 11.5 µM | 1,900 compounds, 17% hits
* marks the source's active call; other numbers are inactive results; . = no result shown. An excerpt weighted towards active compounds, which were near 1.7% of everything screened. Unless noted, no stated cut-off is given here; in the data, active means inhibition above about 30%; inactive means the rest.

SMILES | SARS 3CLpro inh | RecA splice inh | VHR inh abs | CCHF vOTU inh-1 | PriA SSB inh | CCHF vOTU inh-2
O=C(O)c1ccc(NC(=O)C2CC=CCC2C(=O)O)cc1 (stereo not drawn) | -2 | -4 | 6 | 4 | -1 | .
O=C(CSc1ccccc1)N(CCCn1ccnc1)c1nc2c(Cl)cccc2s1 | . | . | . | . | 1 | .
CCOC(=O)/C(C#N)=C1/C=CN(Cc2ccccc2)C=N1 | 3 | -2 | 25 | 30* | 5 | -1
COc1ccc(OC)c2c1cc(C(=O)N[C@H](C(=O)N1CCC(C(=O)O)CC1)C(C)C)n2C | -5 | 8 | 13 | 36* | 1 | 20
O=S(=O)(Nc1cc(F)ccc1F)c1cccc2nsnc12 | 4 | -1 | 30 | 3 | -15 | .
CC(C)(C)c1cc(=O)n(-c2ccccc2)[nH]1 | -3 | . | -11 | 77* | -2 | -7
O=C(Cc1ccc(NC(=O)C2CCCN(C(=O)c3ccccc3)C2)cc1)Nc1cccc(C(=O)N2CCCCC2)c1 (stereo not drawn) | . | . | . | 32* | . | -21
O=C(NCCCn1ccnc1)c1cn(Cc2cccc(F)c2)nc1OCc1cccc(F)c1 | . | . | . | . | 1 | .
FC(F)(F)C1=Nc2cccc3cccc(c23)N1 | . | . | . | 41* | 0 | 17
Cn1c(=O)c2c(ncn2CC(=O)NCCn2ncc3c(=O)n(Cc4ccccc4)cnc32)n(C)c1=O | . | . | . | . | -10 | .
Cc1ccc(Cl)cc1S(=O)(=O)Nc1ccc2c(c1)CC(=O)N2 | . | . | . | . | -7 | .
Cc1ccc(S(=O)(=O)N2[C@@H](c3ccc(C(C)(C)C)cc3)C(C(=O)O)=CC[C@H]2c2ccc(C(C)C)cc2)cc1 | . | . | . | 47* | 1 | 15
Cc1c(Cl)cccc1S(=O)(=O)NCc1cc(-c2ccncc2)n(C2CCCC2)n1 | . | . | . | . | -27 | .
CC(=O)Nc1cccc(NC(=O)Cc2csc(Nc3cccc(C(F)(F)F)c3)n2)c1 | . | . | . | . | -1 | .
O=C(CCc1ccccc1)N1CCN(Cc2cnnn2-c2ccccc2)CC1 | . | . | . | . | -17 | .
Nc1cccc2cc(S(=O)(=O)O)ccc12 | . | . | . | 32* | 12 | 37*
N#CC1=C(N)N(c2ccccc2C#N)C2=C(C(=O)CCC2)C1c1ccsc1 (stereo not drawn) | -7 | 2 | 10 | 6 | 10 | .
O=C(O)c1ccccc1NS(=O)(=O)c1ccc(N/N=C/c2ccc(O)c(O)c2)c([N+](=O)[O-])c1 | . | . | . | 42* | . | 46*
O=S(=O)(Nc1ccc(F)cc1)c1ccc(Oc2ccccc2Cl)cc1 | . | . | . | . | -3 | .
O=C(c1ccc(C(F)(F)F)cc1)N1CCC(=O)N(C(CO)Cc2ccccc2)CC1 (stereo not drawn) | . | 12 | . | -3 | -177 | .
O=c1cc(-c2ccc(O)c(-c3c(O)cc(O)c4c(=O)cc(-c5ccc(O)cc5)oc34)c2)oc2cc(O)cc(O)c12 | -3 | 6 | 12 | 30* | 10 | -3
Cc1cc(C(=O)Nc2cccc3c2C(=O)NC3=O)no1 | . | . | . | . | -7 | .
Cc1cc(C(=O)N2CC(c3nc(-c4cccc(Cl)c4)no3)C2)no1 | . | . | . | . | -29 | .
Cc1ccc(S(=O)(=O)N2[C@@H](c3ccc(C(C)(C)C)cc3)C(C(=O)O)=CC[C@H]2c2cccs2)cc1 | . | . | . | 32* | 0 | 3
O=C(Nc1nccs1)C(F)(F)C(F)(F)C(F)(F)C(=O)Nc1nccs1 | 1 | 1 | 4 | 113* | -2 | 0
SMILES | SARS 3CLpro inh | RecA splice inh | VHR inh abs | CCHF vOTU inh-1 | PriA SSB inh | CCHF vOTU inh-2
COc1ccccc1N1C(=O)c2cccnc2C1=O | 3 | -2 | 22 | -9 | -6 | .
C[N+]1(C)CCC(=C2c3ccccc3CC(=O)c3sccc32)CC1 | -1 | -10 | -1 | 32* | 0 | 19
COc1ccccc1N(C)S(=O)(=O)c1ccc(C(=O)NNC(=O)c2ccccc2O)cc1 | . | . | . | 30* | 6 | -11
COc1ccc(OCC(=O)N/N=C/c2cccc3cccnc23)cc1 | -3 | -7 | 14 | 19 | . | .
CSc1ccc([C@@H](O)CNC(=O)NCc2ccc(F)cc2)cc1 | . | . | . | . | -6 | .
Cc1nc(-c2ccc(S(=O)(=O)N3CCN(c4ccc(-n5cccn5)nn4)CC3)s2)cs1 | . | . | . | . | -2 | .
COc1ccc(OC)c(/C=N/Nc2nncn2/N=C/c2cc(OC)ccc2OC)c1 | 2 | -8 | -8 | 32* | . | -15
CC(NC(=O)C(C)N1c2cccc3cccc(c23)S1(=O)=O)c1ccccc1 (stereo not drawn) | 5 | -2 | -8 | 32* | -2 | -18
N#CCCN(C(=O)COC(=O)CCNS(=O)(=O)c1ccccc1)c1ccccc1 | . | . | . | 58* | -1 | 3
COc1cc(C=c2c3ccccc3n3c2cc(-c2ccccc2)[n+]3C)cc(OC)c1OC | . | . | . | 85* | -6 | 69*
COc1ccc(-n2c3nc4ccccc4nc3c3c(=N)oc(C)nc32)cc1 | 1 | 72* | 2 | 69* | 13 | 36*
COC(=O)c1ccc(NC(=O)C(=O)NCc2ccc([C@H](O)c3ccccc3)s2)cc1 | . | . | . | . | -1 | .
COC1(CNC(=O)C(=O)Nc2ccccc2C#N)Cc2ccccc2C1 | . | . | . | . | 5 | .
C=CC[C@@H](CC(=O)N(CCO)Cc1ccccc1)C(=O)NC[C@H](OC(=O)[C@@H](CC=C)CC(=O)OC(C)(C)C)c1ccccc1 | . | . | . | 37* | 6 | 11
COc1cccc(C(=O)Nc2nnc(-c3cc4cccc(OC)c4o3)o2)c1OC | . | . | . | . | 4 | .
Cn1c(=O)c2c(nc(NCc3ccccc3)n2C)n(C)c1=O | -6 | 3 | 43 | -9 | -7 | .
Cc1c(C)n(Cc2ccc(-c3ccccc3C(=O)O)cc2)c2ccc(C(=O)N[C@@H](C)c3ccc([N+](=O)[O-])cc3)cc12 | . | . | . | 42* | . | 9
CSc1ccccc1NC(=O)C1CN(S(=O)(=O)C2CC2)C1 | . | . | . | . | -7 | .
O=c1[nH]c2c(Cl)cccc2c(=O)o1 | . | . | . | . | -20 | .
COc1ccc(CCNc2nnc(-c3ccc(C)cc3)c(=O)[nH]2)cc1OC | . | . | . | . | 4 | .
O=C(CSC1CCCC1)NCC1CCN(Cc2ccccc2)CC1 | . | . | . | . | -8 | .
O=C(Nc1cccc(Cl)c1)N1CCn2cccc2[C@H]1c1ccccc1F | . | . | . | . | 13 | .
COc1ccc(CC2=C(O)c3ccccc3C(=O)C2=O)cc1 | 3 | 2 | 9 | -5 | 18 | .
CCOc1ccc(-c2nc(COC(=O)c3nnn(-c4cc(C)cc(C)c4)c3C)c(C)o2)cc1 | . | . | . | . | -11 | .
COc1cccc(COc2coc(C(=O)NCc3c(F)cccc3F)cc2=O)c1 | . | . | . | . | -27 | .
SMILES | SARS 3CLpro inh | RecA splice inh | VHR inh abs | CCHF vOTU inh-1 | PriA SSB inh | CCHF vOTU inh-2
COc1cc(/C=N\Nc2nncn2N)ccc1OC(C)=O | 0 | 0 | 13 | 90* | . | -22
CC1=NN(CCC#N)C(=O)/C1=C\c1ccc(N(C)C)cc1 | . | . | . | . | -4 | .
CC(CC(=O)c1ccccc1)=NCCCN=C(C)CC(=O)c1ccccc1 | . | . | . | 35* | . | 2
COC(=O)COc1ccc(S(=O)(=O)NC2CCCCCC2)cc1 | 0 | 2 | 14 | 55* | 4 | -17
CC1CCN(S(=O)(=O)c2cccn(CC(=O)NCc3cccs3)c2=O)CC1 | . | . | . | . | 11 | .
Oc1ccc2ccccc2c1C=NC12CN3CCN(CN(C3)C1)C2 | 1 | . | 23 | 72* | 19 | 73*
CCOc1cc(/C=N/Nc2nnc(C)n2N)ccc1O | -4 | -6 | -5 | 117* | . | 5
CCN1C(=O)/C(=C\c2cccc(OC(=O)c3ccco3)c2)SC1=S | -4 | 1 | 7 | 4 | -4 | .

High-throughput results as filed in PubChem BioAssay.
